According to the supplement of paper PMC10849652:
About 7,900 targets were measured; listed, in parts, are those with a hit and a random draw of the rest. About 0.6% of all pairs of compound and target were hits.

How the values were obtained:
Assay in all cases: log2 fold change, soluble protein after heating vs DMSO (PISA); higher = thermal stabilisation; K562 cells, 10 uM, 30 min; active = over 0.2 and 3.5 SD of the protein, either way, in both replicates (recomputed)
[1] = compound: CN1CCN(CCOc2cc(OC3CCOCC3)c3c(Nc4c(Cl)ccc5c4OCO5)ncnc3c2)CC1 [saracatinib]
Outline: (§1)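 K562 cells (2×10^6 cells/mL) were treated with 10 μM compound for 30 min, and aliquots were heated for 3 min over 48°C-58°C. Pooled aliquots were extracted in PBS with 0.5% NP-40 at 4°C, and the supernatant after 21,000xg for 90 min was measured by TMTpro 16plex LC-MS/MS with channel sums equalised. Reported thermal stability, relative to control samples and from duplicates, is a log2 fold change.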

[2] = compound: CN1CCN(c2nc(C3=C(c4c[nH]c5ccccc45)C(=O)NC3=O)c3ccccc3n2)CC1 [sotrastaurin]
Outline: as §1

[3] = compound: CN1CC[C@H](c2c(O)cc(O)c3c(=O)cc(-c4ccccc4Cl)oc23)[C@H](O)C1 [alvocidib]
Outline: as §1

[4] = compound: CN1CCc2c(c3ccccc3n2Cc2ccc(C(=O)NO)cc2)C1 [Tubastatin A]
Outline: as §1

[5] = compound: CNC(=O)C1=CC=CC=C1NC2=NC(=NC=C2Cl)NC3=C(C=C(C=C3)N4CCOCC4)OC
Outline: as §1

[6] = compound: CNC(=O)c1ccc(Nc2ncc(C(F)(F)F)c(NCc3nccnc3N(C)S(C)(=O)=O)n2)cc1 [defactinib]
Outline: as §1

[7] = compound: CNCc1ccc(-c2[nH]c3cc(F)cc4c3c2CCNC4=O)cc1 [rucaparib]
Outline: as §1

[8] = compound: CNc1nc(-c2ccc3c(N)n[nH]c3c2)cc(N2C[C@@H](C(=O)NC3CCCCC3)CC[C@H]2C)n1
Outline: as §1

[9] = compound: COC(=O)N[C@@H](C)CNc1nccc(-c2cn(C(C)C)nc2-c2cc(Cl)cc(NS(C)(=O)=O)c2F)n1 [encorafenib]
Outline: as §1

[10] = compound: COC(=O)[C@H](CCSC)NC(=O)C1=C(C=C(C=C1)NC[C@H](CS)N)C2=CC=CC=C2
Outline: as §1

[11] = compound: COC1=CC=C(C=C1)CN2C=CC3=C2C=C(C=C3)C(=O)NO
Outline: as §1

[12] = compound: CON(C)C(=O)N1N=C(c2cc(F)ccc2F)S[C@@]1(CCCN)c1ccccc1 [filanesib]
Outline: as §1

[13] = compound: CO[C@H]1C[C@@H]2CC[C@@H](C)[C@@](O)(O2)C(=O)C(=O)N2CCCC[C@H]2C(=O)O[C@H]([C@H](C)C[C@@H]2CC[C@H](n3cnnn3)[C@H](OC)C2)CC(=O)[C@H](C)/C=C(\C)[C@@H](O)[C@@H](OC)C(=O)[C@H](C)C[C@H](C)/C=C/C=C/C=C/1C [zotarolimus]
Outline: as §1

[14] = compound: COc1cc(C(=O)O)ccc1NC(=O)[C@@H]1N[C@@H](CC(C)(C)C)[C@](C#N)(c2ccc(Cl)cc2F)[C@H]1c1cccc(Cl)c1F [idasanutlin]
Outline: as §1

[15] = compound: COc1cc(Nc2ncc3c(n2)-c2ccc(Cl)cc2C(c2c(F)cccc2OC)=NC3)ccc1C(=O)O [alisertib]
Outline: as §1

[16] = compound: COc1cc2nc(-c3cc(F)ccc3O)nc(N[C@@H]3CNC[C@H]3C(C)(C)O)c2cc1OC
Outline: as §1

[17] = compound: COc1cc2ncnc(Nc3ccc(F)c(Cl)c3)c2cc1OCCCN1CCOCC1 [gefitinib]
Outline: as §1

[18] = compound: COc1cccc2cc(-c3nc([C@H]4CC[C@H](C(=O)O)CC4)n4ncnc(N)c34)[nH]c12
Outline: as §1

[19] = compound: CS(=O)(=O)CCNCc1ccc(-c2ccc3ncnc(Nc4ccc(OCc5cccc(F)c5)c(Cl)c4)c3c2)o1 [lapatinib]
Outline: as §1

[20] = compound: CS(=O)(=O)N1CCN(Cc2cc3nc(-c4cccc5[nH]ncc45)nc(N4CCOCC4)c3s2)CC1 [pictilisib]
Outline: as §1

Measured: log2 fold change

RANBP2 (UniProt P49792)
UniProt P49792, sequence (P49792 whole entry, looked up): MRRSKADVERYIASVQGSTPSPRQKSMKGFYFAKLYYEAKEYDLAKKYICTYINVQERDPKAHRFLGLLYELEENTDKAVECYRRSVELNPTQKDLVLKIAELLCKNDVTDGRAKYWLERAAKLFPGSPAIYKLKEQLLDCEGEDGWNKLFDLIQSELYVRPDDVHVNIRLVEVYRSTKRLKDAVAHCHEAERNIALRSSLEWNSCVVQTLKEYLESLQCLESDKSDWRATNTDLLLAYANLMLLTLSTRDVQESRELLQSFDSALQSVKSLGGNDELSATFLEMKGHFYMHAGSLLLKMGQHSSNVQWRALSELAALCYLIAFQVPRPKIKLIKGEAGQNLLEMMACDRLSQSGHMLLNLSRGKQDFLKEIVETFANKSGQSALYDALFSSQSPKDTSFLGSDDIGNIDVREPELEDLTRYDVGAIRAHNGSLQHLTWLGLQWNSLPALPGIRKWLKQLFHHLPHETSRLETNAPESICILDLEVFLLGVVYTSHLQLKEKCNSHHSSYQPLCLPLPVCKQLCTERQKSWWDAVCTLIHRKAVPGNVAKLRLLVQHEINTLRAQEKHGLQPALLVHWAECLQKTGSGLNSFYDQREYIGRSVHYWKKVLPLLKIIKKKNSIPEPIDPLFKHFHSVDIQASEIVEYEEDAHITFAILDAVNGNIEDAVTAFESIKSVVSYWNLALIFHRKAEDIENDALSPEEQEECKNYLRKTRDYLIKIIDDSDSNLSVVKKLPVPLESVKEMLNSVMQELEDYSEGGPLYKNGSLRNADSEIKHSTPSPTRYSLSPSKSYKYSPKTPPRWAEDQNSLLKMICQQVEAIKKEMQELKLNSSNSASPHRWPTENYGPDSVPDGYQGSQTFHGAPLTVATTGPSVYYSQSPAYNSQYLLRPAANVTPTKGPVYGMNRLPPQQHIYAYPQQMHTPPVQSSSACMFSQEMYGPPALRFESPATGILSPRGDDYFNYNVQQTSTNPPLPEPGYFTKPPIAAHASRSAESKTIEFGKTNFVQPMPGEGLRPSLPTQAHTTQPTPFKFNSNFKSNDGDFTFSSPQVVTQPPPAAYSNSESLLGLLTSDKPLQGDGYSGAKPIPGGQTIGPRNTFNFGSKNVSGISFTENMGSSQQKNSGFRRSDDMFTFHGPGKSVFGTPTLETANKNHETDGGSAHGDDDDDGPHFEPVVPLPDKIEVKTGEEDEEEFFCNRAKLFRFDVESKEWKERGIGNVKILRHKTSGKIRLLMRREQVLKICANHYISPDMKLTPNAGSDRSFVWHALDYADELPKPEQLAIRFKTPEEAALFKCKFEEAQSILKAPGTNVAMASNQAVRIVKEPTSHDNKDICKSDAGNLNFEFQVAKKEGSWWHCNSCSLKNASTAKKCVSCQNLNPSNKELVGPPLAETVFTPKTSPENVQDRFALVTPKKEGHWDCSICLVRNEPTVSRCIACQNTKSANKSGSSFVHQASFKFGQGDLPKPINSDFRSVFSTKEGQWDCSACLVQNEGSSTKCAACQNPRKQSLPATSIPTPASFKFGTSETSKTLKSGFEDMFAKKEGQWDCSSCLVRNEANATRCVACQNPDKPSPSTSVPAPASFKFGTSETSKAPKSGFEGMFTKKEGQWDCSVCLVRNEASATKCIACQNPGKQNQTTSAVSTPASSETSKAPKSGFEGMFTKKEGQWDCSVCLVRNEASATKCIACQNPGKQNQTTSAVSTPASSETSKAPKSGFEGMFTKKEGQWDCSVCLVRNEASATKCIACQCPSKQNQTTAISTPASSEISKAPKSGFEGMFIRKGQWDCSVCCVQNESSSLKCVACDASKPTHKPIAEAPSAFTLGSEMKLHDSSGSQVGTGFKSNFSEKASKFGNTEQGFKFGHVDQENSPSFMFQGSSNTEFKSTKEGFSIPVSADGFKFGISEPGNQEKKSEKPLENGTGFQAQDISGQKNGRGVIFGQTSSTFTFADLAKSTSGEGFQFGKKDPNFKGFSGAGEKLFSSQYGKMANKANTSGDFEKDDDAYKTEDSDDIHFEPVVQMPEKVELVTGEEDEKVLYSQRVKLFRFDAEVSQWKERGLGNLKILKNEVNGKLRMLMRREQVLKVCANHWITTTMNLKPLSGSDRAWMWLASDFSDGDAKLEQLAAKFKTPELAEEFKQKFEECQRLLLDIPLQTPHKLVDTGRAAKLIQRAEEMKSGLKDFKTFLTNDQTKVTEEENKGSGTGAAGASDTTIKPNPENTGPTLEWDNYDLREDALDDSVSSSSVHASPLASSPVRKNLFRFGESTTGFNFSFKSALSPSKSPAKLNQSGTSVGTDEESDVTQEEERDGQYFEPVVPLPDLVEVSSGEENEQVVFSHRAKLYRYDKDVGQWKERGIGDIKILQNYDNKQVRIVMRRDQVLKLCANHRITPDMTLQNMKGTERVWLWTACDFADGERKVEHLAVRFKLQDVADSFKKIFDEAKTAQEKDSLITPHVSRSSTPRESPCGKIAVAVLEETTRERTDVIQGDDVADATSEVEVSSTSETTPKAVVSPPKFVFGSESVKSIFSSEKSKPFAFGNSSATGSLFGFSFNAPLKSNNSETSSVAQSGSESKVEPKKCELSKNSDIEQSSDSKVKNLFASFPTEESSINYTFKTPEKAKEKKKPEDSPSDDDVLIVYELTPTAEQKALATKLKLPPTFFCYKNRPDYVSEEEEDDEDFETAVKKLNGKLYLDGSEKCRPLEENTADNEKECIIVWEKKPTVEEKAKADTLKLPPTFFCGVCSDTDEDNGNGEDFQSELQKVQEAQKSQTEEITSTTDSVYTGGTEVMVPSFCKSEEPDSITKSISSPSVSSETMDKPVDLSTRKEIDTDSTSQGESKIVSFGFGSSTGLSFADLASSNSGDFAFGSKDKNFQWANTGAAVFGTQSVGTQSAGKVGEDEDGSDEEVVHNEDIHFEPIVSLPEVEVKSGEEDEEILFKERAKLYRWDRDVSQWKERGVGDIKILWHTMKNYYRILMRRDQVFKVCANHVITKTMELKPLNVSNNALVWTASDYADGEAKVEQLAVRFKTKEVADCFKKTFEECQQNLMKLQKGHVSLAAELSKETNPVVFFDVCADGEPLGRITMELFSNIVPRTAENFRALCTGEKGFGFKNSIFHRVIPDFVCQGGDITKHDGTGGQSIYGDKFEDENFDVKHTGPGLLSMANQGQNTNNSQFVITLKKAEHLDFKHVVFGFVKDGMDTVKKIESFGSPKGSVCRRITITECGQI
inactive: [1] -0.011 | [2] -0.06 | [3] -0.079 | [4] -0.016 | [5] 0.886 | [6] -0.009 | [7] -0.028 | [8] -0.016 | [9] -0.045 | [10] -0.03 | [12] -0.048 | [13] 0.029 | [14] -0.005 | [15] 0.079 | [16] 0.044 | [17] 0.05 | [18] -0.097 | [19] -0.07 | [20] -0.002
active: [11] 0.334

RPS25 (UniProt P62851)
inactive: [1] -0.052 | [2] 0.007 | [3] 0.178 | [4] 0.094 | [5] 0.095 | [6] 0.184 | [7] 0.124 | [8] 0.076 | [9] 0.01 | [10] 0.024 | [11] 0.006 | [12] 0.145 | [13] -0.015 | [14] 0.061 | [15] -0.143 | [16] -0.038 | [17] -0.022 | [18] -0.198 | [19] 0.038 | [20] -0.08

RUFY1 (UniProt Q96T51)
inactive: [1] -0.037 | [2] -0.174 | [3] -0.041 | [4] -0.012 | [5] 0.045 | [6] -0.071 | [7] 0.032 | [8] -0.09 | [9] 0.077 | [10] -0.02 | [11] -0.015 | [12] 0.005 | [13] 0.056 | [14] -0.049 | [15] 0.047 | [16] 0.02 | [17] -0.004 | [18] -0.053 | [19] -0.035 | [20] -0.009

RPS15 (UniProt P62841)
inactive: [1] -0.02 | [2] 0.07 | [3] 0.325 | [4] 0.087 | [5] 0.04 | [6] 0.233 | [7] 0.226 | [8] 0.061 | [9] 0.028 | [10] 0.06 | [11] 0.086 | [12] 0.192 | [13] -0.082 | [14] 0.049 | [15] -0.107 | [16] 0.027 | [17] 0.008 | [18] -0.147 | [19] -0.01 | [20] -0.054

RIOK2 (UniProt Q9BVS4)
inactive: [1] -0.073 | [2] 0.033 | [3] 0.169 | [4] 0.067 | [5] 0.195 | [6] 0.138 | [7] 0.014 | [8] 0.069 | [9] 0.05 | [10] -0.009 | [11] -0.039 | [12] 0.064 | [13] -0.017 | [14] 0.01 | [15] -0.025 | [16] 0.074 | [17] -0.101 | [18] -0.057 | [19] 0.08 | [20] 0.049

RGS10 (UniProt O43665)
UniProt O43665, sequence (O43665 whole entry, looked up): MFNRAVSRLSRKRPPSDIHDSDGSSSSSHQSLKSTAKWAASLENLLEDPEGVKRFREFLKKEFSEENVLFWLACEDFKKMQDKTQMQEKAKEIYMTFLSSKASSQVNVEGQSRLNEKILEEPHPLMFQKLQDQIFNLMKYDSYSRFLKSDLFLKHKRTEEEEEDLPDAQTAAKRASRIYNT
inactive: [1] 0.033 | [2] -0.023 | [3] -0.042 | [4] 0.049 | [5] 0.014 | [6] -0.11 | [7] 0.038 | [8] 0 | [9] -0.001 | [10] -0.002 | [11] -0.023 | [12] -0.081 | [13] 0.115 | [14] 0.086 | [15] -0.053 | [16] 0.003 | [17] 0.056 | [18] -0.014 | [19] 0.029 | [20] -0.028

RAD50 isoform 2 (UniProt Q92878)
inactive: [1] 0.012 | [2] -0.024 | [3] -0.084 | [4] -0.025 | [5] 0 | [6] -0.103 | [7] 0.006 | [8] 0.006 | [9] 0.008 | [10] -0.019 | [11] -0.002 | [12] 0.008 | [13] 0.036 | [14] -0.016 | [15] 0 | [16] 0.002 | [17] 0.031 | [18] 0.007 | [19] -0.002 | [20] 0.02

SELENOH (UniProt Q8IZQ5)
inactive: [1] 0.124 | [2] -0.171 | [3] 0.066 | [4] 0.032 | [5] -0.063 | [6] -0.026 | [7] -0.011 | [8] 0.022 | [9] 0.011 | [10] -0.038 | [11] 0.204 | [12] -0.077 | [13] 0.035 | [14] 0.02 | [15] -0.27 | [16] -0.114 | [17] -0.028 | [18] -0.038 | [19] 0.08 | [20] -0.074

ROCK2 (UniProt O75116)
inactive: [1] 0.02 | [2] -0.096 | [3] -0.01 | [4] -0.001 | [5] -0.062 | [6] -0.097 | [7] -0.027 | [8] 0.212 | [9] 0.042 | [10] -0.003 | [11] -0.009 | [12] -0.006 | [13] 0.023 | [14] 0 | [15] 0.072 | [16] 0.135 | [17] 0.045 | [18] -0.038 | [19] -0.029 | [20] 0.071

SEC23IP (UniProt Q9Y6Y8)
UniProt Q9Y6Y8, sequence (Q9Y6Y8 whole entry, looked up): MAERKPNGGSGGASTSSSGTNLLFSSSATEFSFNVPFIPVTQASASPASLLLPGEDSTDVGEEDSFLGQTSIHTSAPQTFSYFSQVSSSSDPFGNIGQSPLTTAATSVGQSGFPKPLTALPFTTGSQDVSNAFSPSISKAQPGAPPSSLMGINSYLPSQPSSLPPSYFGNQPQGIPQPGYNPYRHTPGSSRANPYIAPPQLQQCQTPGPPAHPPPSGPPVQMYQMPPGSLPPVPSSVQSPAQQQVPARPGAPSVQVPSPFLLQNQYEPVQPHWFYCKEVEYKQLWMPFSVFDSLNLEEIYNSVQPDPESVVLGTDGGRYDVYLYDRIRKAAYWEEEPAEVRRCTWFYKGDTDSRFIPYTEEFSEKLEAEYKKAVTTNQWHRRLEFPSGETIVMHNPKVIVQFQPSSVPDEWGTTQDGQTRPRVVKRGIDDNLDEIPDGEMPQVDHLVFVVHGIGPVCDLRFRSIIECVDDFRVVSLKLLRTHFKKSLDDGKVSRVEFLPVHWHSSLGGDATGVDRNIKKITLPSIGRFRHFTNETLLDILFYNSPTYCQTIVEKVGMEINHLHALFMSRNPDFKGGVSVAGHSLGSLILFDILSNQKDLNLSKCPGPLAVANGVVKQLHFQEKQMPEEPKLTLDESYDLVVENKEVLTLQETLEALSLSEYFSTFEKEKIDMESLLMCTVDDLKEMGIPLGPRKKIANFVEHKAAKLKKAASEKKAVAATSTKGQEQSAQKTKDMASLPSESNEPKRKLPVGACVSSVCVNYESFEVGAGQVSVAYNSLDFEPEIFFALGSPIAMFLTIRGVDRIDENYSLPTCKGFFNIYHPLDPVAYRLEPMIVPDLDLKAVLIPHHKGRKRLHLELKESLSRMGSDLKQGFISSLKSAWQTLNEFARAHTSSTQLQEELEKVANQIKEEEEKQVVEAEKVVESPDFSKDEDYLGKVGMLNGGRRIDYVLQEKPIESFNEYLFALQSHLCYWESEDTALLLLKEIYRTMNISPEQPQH
inactive: [1] -0.097 | [2] -0.048 | [3] -0.157 | [4] 0.043 | [5] -0.092 | [6] -0.156 | [7] -0.019 | [8] -0.045 | [9] 0.058 | [10] 0.025 | [11] -0.006 | [12] 0 | [13] -0.002 | [14] 0.016 | [15] 0 | [16] -0.065 | [17] 0.009 | [18] -0.096 | [19] 0.035 | [20] -0.006

RAB5IF isoform 5 (UniProt Q9BUV8)
active: [11] 0.429
inactive: [1] 0.114 | [2] -0.018 | [3] -0.115 | [4] -0.139 | [5] -0.08 | [6] -0.01 | [7] -0.014 | [8] -0.018 | [9] 0.08 | [10] 0.031 | [12] -0.243 | [13] -0.074 | [14] -0.015 | [15] -0.081 | [16] -0.021 | [17] 0.018 | [18] 0.002 | [19] 0.006 | [20] 0.006

SCCPDH (UniProt Q8NBX0)
UniProt Q8NBX0, sequence (Q8NBX0 whole entry, looked up): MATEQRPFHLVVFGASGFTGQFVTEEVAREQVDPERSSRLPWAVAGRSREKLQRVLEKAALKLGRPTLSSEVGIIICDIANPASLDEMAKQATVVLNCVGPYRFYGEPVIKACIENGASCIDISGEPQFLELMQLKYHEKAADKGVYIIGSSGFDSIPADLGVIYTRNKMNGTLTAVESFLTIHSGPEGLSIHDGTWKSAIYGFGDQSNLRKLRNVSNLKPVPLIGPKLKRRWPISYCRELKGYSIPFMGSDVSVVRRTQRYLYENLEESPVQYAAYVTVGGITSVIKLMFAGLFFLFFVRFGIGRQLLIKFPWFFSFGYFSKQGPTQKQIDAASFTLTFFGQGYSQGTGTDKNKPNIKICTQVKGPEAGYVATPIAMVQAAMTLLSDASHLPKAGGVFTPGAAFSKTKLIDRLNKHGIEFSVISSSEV
active: [11] 0.436
inactive: [1] -0.063 | [2] 0.1 | [3] -0.057 | [4] -0.078 | [5] 0.206 | [6] 0.121 | [7] -0.081 | [8] 0.183 | [9] -0.041 | [10] 0.002 | [12] 0.139 | [13] 0.349 | [14] 0.025 | [15] -0.058 | [16] -0.026 | [17] -0.016 | [18] 0.076 | [19] 0.015 | [20] 0.135

RALA (UniProt P11233)
UniProt P11233, sequence (P11233 whole entry, looked up): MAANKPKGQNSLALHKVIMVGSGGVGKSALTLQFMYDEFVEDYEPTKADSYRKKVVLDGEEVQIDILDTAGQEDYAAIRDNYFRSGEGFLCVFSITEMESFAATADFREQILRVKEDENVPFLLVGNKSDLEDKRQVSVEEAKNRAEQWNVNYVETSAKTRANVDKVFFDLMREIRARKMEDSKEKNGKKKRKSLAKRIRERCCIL
inactive: [2] 0.05 | [3] 0.013 | [4] -0.008 | [5] -0.045 | [6] 0.017 | [7] 0.002 | [8] 0.086 | [9] 0.033 | [10] 0.004 | [12] -0.025 | [13] 0.035 | [14] -0.019 | [15] -0.066 | [16] -0.066 | [17] 0.004 | [18] 0.053 | [19] 0.025 | [20] -0.099
active: [1] 0.203 | [11] 0.348
